Targets with a hit are over-represented here; the source holds about 8,800 in all. About 0.5% of all pairs of compound and target were hits.
Legend:
Experiment in all cases: log2 fold change, soluble protein after heating vs DMSO (PISA); higher = thermal stabilisation; K562 lysate, 10 uM; active = over 0.2 and 3.5 SD of the protein, either way, in both replicates (recomputed)
alvocidib = compound: CN1CC[C@H](c2c(O)cc(O)c3c(=O)cc(-c4ccccc4Cl)oc23)[C@H](O)C1 [alvocidib]
In short: (§1)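 A 30 min treatment with 10 μM compound was applied to crude K562 extract at 1 mg/mL protein in PBS pH 7.4 with 1 mM MgCl2. Heating for 3 min spanned 48°C-58°C, after which aliquots were pooled, adjusted to 0.5% NP-40 at 4°C and spun at 21,000xg for 90 min. TMTpro 16plex LC-MS/MS of the supernatant, with channel sums equalised, gave values recorded as log-two fold change in thermal stability against solvent controls, from duplicates.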

Tubastatin A = compound: CN1CCc2c(c3ccccc3n2Cc2ccc(C(=O)NO)cc2)C1 [Tubastatin A]
In short: as §1

[1] = compound: CNC(=O)C1=CC=CC=C1NC2=NC(=NC=C2Cl)NC3=C(C=C(C=C3)N4CCOCC4)OC
In short: as §1

defactinib = compound: CNC(=O)c1ccc(Nc2ncc(C(F)(F)F)c(NCc3nccnc3N(C)S(C)(=O)=O)n2)cc1 [defactinib]
In short: as §1

[2] = compound: CNc1nc(-c2ccc3c(N)n[nH]c3c2)cc(N2C[C@@H](C(=O)NC3CCCCC3)CC[C@H]2C)n1
In short: as §1

encorafenib = compound: COC(=O)N[C@@H](C)CNc1nccc(-c2cn(C(C)C)nc2-c2cc(Cl)cc(NS(C)(=O)=O)c2F)n1 [encorafenib]
In short: as §1

[3] = compound: COC(=O)[C@H](CCSC)NC(=O)C1=C(C=C(C=C1)NC[C@H](CS)N)C2=CC=CC=C2
In short: as §1

alisertib = compound: COc1cc(Nc2ncc3c(n2)-c2ccc(Cl)cc2C(c2c(F)cccc2OC)=NC3)ccc1C(=O)O [alisertib]
In short: as §1

[4] = compound: COc1cc2nc(-c3cc(F)ccc3O)nc(N[C@@H]3CNC[C@H]3C(C)(C)O)c2cc1OC
In short: as §1

gefitinib = compound: COc1cc2ncnc(Nc3ccc(F)c(Cl)c3)c2cc1OCCCN1CCOCC1 [gefitinib]
In short: as §1

Measured: log2 fold change

SRRT (UniProt Q9BXP5)
inactive: alvocidib 0.014 | Tubastatin A -0.195 | [1] 0.008 | defactinib -0.013 | [2] -0.02 | encorafenib 0.024 | [3] 0.202 | alisertib 0.03 | [4] -0.01 | gefitinib 0.009

SLC30A9 (UniProt Q6PML9)
inactive: alvocidib 0 | Tubastatin A 0.022 | [1] 0.002 | defactinib 0.064 | [2] 0.023 | encorafenib 0.032 | [3] 0.05 | alisertib -0.008 | [4] -0.079 | gefitinib -0.01

SYF2 (UniProt O95926)
Chain of UniProt O95926 (O95926 whole entry, looked up): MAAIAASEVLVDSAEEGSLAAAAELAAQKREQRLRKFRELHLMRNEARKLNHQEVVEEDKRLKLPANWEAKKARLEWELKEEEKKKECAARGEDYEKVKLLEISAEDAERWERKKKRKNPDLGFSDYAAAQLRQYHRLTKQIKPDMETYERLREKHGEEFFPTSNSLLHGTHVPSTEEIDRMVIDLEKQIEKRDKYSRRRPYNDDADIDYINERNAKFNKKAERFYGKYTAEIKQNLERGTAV
inactive: alvocidib 0.004 | Tubastatin A 0.039 | [1] 0.103 | defactinib -0.034 | [2] 0.049 | encorafenib 0.038 | [3] 0.033 | alisertib 0.018 | [4] 0.058 | gefitinib 0.038

SLC12A6 (UniProt Q9UHW9)
Chain of UniProt Q9UHW9 (Q9UHW9 whole entry, looked up): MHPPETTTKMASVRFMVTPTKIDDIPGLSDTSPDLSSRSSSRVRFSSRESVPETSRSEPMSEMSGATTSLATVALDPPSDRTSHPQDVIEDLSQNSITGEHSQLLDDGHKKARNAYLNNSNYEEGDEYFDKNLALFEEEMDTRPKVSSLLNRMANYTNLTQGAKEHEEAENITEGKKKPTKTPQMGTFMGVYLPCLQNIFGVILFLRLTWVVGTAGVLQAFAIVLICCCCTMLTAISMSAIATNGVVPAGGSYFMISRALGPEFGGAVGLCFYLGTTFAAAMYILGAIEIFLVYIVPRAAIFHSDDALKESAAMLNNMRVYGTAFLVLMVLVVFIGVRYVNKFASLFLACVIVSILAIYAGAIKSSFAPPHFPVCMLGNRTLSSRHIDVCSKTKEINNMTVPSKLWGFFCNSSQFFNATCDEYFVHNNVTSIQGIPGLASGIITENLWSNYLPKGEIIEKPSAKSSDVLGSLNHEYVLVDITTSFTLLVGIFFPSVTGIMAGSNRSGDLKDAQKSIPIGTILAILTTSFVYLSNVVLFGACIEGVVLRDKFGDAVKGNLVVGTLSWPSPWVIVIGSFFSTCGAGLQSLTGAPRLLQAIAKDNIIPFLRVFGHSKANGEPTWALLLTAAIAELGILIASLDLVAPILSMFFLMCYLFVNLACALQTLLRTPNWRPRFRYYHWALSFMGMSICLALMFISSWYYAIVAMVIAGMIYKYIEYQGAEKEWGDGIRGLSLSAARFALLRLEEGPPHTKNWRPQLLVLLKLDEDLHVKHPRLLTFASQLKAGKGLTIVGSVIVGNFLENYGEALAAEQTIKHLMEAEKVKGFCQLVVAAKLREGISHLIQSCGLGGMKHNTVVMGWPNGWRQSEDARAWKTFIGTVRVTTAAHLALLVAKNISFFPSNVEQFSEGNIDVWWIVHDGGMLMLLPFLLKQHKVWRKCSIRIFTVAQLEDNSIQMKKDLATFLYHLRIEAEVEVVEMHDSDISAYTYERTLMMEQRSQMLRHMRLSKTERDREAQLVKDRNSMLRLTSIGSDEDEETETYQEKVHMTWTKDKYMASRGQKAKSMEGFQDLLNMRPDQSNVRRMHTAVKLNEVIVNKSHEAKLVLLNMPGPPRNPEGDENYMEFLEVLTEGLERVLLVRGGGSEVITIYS
inactive: alvocidib -0.03 | Tubastatin A 0.03 | [1] 0.065 | defactinib 0.006 | [2] -0.038 | encorafenib 0.034 | [3] -0.021 | alisertib -0.006 | [4] 0.004 | gefitinib 0.093

TARBP2 (UniProt Q15633)
inactive: alvocidib 0.016 | Tubastatin A -0.147 | [1] 0.038 | defactinib 0.017 | [2] -0.026 | encorafenib 0.037 | [3] 0.072 | alisertib -0.039 | [4] 0.008 | gefitinib -0.01

SNRNP40 (UniProt Q96DI7)
inactive: alvocidib -0.026 | Tubastatin A 0.021 | [1] -0.019 | defactinib -0.009 | [2] -0.021 | encorafenib -0.025 | [3] -0.01 | alisertib 0.016 | [4] -0.004 | gefitinib -0.01

SHKBP1 (UniProt Q8TBC3)
inactive: alvocidib -0.038 | Tubastatin A -0.018 | [1] -0.002 | defactinib 0.115 | [2] 0.046 | encorafenib -0.05 | alisertib 0.019 | [4] 0.001 | gefitinib 0.023
active: [3] 0.274

SOAT1 (UniProt P35610)
inactive: alvocidib -0.033 | Tubastatin A 0.086 | [1] 0.036 | defactinib -0.022 | [2] -0.002 | encorafenib 0.065 | [3] 0.123 | alisertib -0.014 | [4] -0.076 | gefitinib 0.047

SULT1A1 (UniProt P50225)
inactive: alvocidib 0.031 | Tubastatin A -0.043 | [1] 0.018 | defactinib -0.11 | [2] 0.06 | encorafenib 0.026 | [3] 0.017 | alisertib 0.036 | [4] -0.005 | gefitinib -0.011

SMARCA4 (UniProt P51532)
Chain of UniProt P51532 (P51532 whole entry, looked up): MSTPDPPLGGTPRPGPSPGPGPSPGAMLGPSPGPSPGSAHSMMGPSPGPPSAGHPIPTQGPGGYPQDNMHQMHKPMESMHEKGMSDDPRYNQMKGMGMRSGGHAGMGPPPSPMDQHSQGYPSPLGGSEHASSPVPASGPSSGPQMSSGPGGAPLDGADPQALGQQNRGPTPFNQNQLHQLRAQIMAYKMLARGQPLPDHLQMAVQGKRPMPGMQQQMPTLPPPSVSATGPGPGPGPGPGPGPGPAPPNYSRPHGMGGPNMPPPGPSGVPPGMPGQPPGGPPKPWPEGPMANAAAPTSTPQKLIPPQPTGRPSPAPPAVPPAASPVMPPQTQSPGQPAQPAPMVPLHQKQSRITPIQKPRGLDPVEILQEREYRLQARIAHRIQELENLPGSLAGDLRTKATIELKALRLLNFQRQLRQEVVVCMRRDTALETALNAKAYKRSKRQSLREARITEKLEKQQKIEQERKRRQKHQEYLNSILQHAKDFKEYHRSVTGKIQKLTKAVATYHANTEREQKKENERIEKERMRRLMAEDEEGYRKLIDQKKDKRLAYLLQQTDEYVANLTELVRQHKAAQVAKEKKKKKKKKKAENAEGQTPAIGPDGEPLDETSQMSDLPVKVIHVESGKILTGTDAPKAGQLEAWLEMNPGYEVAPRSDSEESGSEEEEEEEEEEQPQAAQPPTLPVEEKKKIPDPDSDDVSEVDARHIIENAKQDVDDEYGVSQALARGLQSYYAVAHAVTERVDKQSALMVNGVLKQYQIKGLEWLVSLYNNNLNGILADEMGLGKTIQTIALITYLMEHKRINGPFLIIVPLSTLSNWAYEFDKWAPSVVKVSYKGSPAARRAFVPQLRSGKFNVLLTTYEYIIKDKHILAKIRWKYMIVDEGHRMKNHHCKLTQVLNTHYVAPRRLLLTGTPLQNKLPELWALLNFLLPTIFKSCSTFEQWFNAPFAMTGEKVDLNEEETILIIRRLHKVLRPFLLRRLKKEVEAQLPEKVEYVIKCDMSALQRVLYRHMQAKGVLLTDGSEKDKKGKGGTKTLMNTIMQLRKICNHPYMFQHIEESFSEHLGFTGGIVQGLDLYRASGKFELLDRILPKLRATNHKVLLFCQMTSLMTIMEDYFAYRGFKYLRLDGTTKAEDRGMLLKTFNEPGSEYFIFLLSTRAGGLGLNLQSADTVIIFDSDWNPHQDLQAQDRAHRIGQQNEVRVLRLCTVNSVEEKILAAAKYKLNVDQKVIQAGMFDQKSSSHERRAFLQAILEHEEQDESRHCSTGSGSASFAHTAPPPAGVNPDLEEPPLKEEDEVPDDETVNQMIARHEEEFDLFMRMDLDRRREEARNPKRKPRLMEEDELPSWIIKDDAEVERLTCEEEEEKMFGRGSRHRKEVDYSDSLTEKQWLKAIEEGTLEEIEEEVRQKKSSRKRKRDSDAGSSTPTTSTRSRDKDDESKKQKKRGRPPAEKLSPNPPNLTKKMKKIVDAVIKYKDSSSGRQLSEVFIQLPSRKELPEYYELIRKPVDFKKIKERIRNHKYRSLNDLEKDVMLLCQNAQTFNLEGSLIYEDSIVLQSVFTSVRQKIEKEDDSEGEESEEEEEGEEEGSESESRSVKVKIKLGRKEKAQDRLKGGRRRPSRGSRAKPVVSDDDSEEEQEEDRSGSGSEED
inactive: alvocidib 0.004 | Tubastatin A -0.078 | [1] -0.007 | defactinib 0.002 | [2] -0.003 | encorafenib 0.021 | [3] 0.056 | alisertib 0.019 | [4] -0.002 | gefitinib -0.001

STK4 (UniProt Q13043)
Chain of UniProt Q13043 (Q13043 whole entry, looked up): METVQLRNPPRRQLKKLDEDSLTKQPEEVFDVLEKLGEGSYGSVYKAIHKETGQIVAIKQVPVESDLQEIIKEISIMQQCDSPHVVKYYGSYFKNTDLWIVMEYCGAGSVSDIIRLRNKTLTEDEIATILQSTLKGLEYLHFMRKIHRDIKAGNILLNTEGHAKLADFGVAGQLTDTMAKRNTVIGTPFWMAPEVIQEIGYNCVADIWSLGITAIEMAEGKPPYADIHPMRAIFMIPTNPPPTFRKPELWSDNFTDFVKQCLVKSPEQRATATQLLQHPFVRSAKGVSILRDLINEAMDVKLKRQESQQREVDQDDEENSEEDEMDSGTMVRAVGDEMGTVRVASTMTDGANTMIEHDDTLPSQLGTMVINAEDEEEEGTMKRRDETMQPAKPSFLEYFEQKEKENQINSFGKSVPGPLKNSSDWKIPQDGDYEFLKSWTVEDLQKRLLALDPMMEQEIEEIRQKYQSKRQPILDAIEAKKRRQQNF
inactive: alvocidib 0.011 | Tubastatin A -0.095 | [1] 0.365 | defactinib 0.231 | [2] 0 | encorafenib -0.073 | [3] -0.055 | alisertib 0.051 | [4] 0.257 | gefitinib 0.002

SRSF7 (UniProt Q16629)
inactive: alvocidib -0.2 | Tubastatin A -0.005 | [1] -0.057 | defactinib -0.06 | [2] 0.051 | encorafenib 0.032 | [3] 0.049 | alisertib 0.006 | [4] 0.038 | gefitinib 0.067

SKA3 (UniProt Q8IX90)
inactive: alvocidib -0.035 | Tubastatin A -0.056 | [1] 0.03 | defactinib 0.035 | [2] 0.04 | encorafenib 0.023 | [3] -0.051 | alisertib 0.039 | [4] -0.012 | gefitinib 0.063

SMG1 (UniProt Q96Q15)
inactive: alvocidib 0.022 | Tubastatin A -0.05 | [1] 0.01 | defactinib 0.033 | [2] -0.046 | encorafenib 0.016 | [3] 0 | alisertib -0.02 | [4] -0.013 | gefitinib 0.012

SNRPD3 (UniProt P62318)
inactive: alvocidib -0.121 | Tubastatin A 0.014 | [1] -0.003 | defactinib -0.046 | [2] -0.068 | encorafenib -0.014 | [3] 0.027 | alisertib 0.017 | [4] 0.022 | gefitinib 0.052

SLC39A11 (UniProt Q8N1S5)
inactive: alvocidib -0.02 | Tubastatin A -0.065 | [1] 0.107 | defactinib 0.338 | [2] -0.111 | encorafenib -0.059 | [3] -0.23 | alisertib -0.047 | [4] 0.097 | gefitinib 0.059

SNRPD2 (UniProt P62316)
Chain of UniProt P62316 (P62316 whole entry, looked up): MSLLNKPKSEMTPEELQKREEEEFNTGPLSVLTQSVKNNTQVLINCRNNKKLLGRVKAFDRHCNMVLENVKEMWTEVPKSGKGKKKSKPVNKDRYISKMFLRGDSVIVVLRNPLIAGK
inactive: alvocidib -0.054 | Tubastatin A 0.027 | [1] -0.003 | defactinib -0.019 | [2] 0.021 | encorafenib 0.005 | [3] -0.027 | alisertib 0.014 | [4] 0.029 | gefitinib -0.02

SYNRG (UniProt Q9UMZ2)
inactive: alvocidib 0.026 | Tubastatin A -0.016 | [1] -0.021 | defactinib 0.015 | [2] 0.002 | encorafenib -0.004 | [3] 0.024 | alisertib 0.033 | [4] 0.003 | gefitinib -0.006

SHC1 isoform 6 (UniProt P29353)
inactive: alvocidib 0.186 | Tubastatin A 0.035 | [1] 0.001 | defactinib -0.031 | [2] 0.086 | encorafenib 0.15 | [3] -0.078 | alisertib -0.008 | [4] -0.014 | gefitinib -0.035

STK38 (UniProt Q15208)
active: [1] 0.912 | defactinib 0.502
inactive: alvocidib 0.014 | Tubastatin A -0.056 | [2] -0.037 | encorafenib -0.033 | [3] 0.056 | alisertib 0.003 | [4] 0.266 | gefitinib 0.005

SLC25A25 isoform 3 (UniProt Q6KCM7)
inactive: alvocidib 0.014 | Tubastatin A 0.015 | [1] 0.007 | defactinib 0.029 | [2] 0.003 | encorafenib 0.035 | [3] 0.012 | alisertib -0.011 | [4] 0.025 | gefitinib 0.037

STK25 (UniProt O00506)
inactive: alvocidib -0.016 | Tubastatin A -0.093 | [1] 0.023 | defactinib 0.147 | [2] -0.023 | encorafenib 0.025 | [3] -0.04 | alisertib -0.007 | [4] 0.036 | gefitinib -0.065

SQLE (UniProt Q14534)
active: Tubastatin A 0.377 | [3] 0.437
inactive: alvocidib 0.003 | [1] 0.018 | defactinib -0.009 | [2] -0.022 | encorafenib 0.002 | alisertib 0.059 | [4] -0.015 | gefitinib -0.045

SLC11A2 isoform 3 (UniProt P49281)
inactive: alvocidib -0.032 | Tubastatin A -0.047 | [1] 0.031 | defactinib -0.001 | [2] -0.008 | encorafenib 0.063 | [3] -0.027 | alisertib 0.128 | [4] 0.021
active: gefitinib 0.295

SPR (UniProt P35270)
inactive: alvocidib 0.164 | Tubastatin A -0.1 | [1] 0.071 | defactinib 0.019 | [2] 0.01 | encorafenib -0.097 | [3] 0.22 | alisertib 0.163 | [4] -0.017 | gefitinib -0.013

SHCBP1 (UniProt Q8NEM2)
inactive: alvocidib 0.001 | Tubastatin A -0.122 | [1] -0.043 | defactinib 0.012 | [2] -0.084 | encorafenib 0.049 | [3] -0.003 | alisertib 0.088 | [4] -0.015 | gefitinib 0.055

SLC7A5 (UniProt Q01650)
Chain of UniProt Q01650 (Q01650 whole entry, looked up): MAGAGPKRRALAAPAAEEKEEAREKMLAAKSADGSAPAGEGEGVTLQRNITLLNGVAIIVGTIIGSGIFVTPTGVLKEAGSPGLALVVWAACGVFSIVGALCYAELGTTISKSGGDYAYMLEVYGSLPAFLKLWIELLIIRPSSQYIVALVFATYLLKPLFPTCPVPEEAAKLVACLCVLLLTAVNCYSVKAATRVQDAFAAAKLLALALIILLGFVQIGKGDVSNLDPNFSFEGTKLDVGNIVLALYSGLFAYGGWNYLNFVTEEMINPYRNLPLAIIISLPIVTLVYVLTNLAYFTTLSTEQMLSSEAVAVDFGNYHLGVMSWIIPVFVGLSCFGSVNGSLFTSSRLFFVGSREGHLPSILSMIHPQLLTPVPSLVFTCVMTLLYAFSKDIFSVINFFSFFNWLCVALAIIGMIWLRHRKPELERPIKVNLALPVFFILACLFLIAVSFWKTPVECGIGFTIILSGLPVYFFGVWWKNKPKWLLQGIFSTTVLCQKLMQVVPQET
inactive: alvocidib -0.142 | Tubastatin A 0.012 | [1] -0.047 | defactinib -0.044 | [2] 0.046 | encorafenib -0.001 | [3] -0.084 | alisertib -0.002 | [4] 0.021 | gefitinib 0.006

SMG5 (UniProt Q9UPR3)
inactive: alvocidib 0.086 | Tubastatin A -0.075 | [1] 0.014 | defactinib 0.04 | [2] -0.037 | encorafenib 0.067 | [3] 0.058 | alisertib 0.04 | [4] 0.004 | gefitinib 0.028

SMTN isoform 6 (UniProt P53814)
Chain of UniProt P53814 (P53814 whole entry, looked up): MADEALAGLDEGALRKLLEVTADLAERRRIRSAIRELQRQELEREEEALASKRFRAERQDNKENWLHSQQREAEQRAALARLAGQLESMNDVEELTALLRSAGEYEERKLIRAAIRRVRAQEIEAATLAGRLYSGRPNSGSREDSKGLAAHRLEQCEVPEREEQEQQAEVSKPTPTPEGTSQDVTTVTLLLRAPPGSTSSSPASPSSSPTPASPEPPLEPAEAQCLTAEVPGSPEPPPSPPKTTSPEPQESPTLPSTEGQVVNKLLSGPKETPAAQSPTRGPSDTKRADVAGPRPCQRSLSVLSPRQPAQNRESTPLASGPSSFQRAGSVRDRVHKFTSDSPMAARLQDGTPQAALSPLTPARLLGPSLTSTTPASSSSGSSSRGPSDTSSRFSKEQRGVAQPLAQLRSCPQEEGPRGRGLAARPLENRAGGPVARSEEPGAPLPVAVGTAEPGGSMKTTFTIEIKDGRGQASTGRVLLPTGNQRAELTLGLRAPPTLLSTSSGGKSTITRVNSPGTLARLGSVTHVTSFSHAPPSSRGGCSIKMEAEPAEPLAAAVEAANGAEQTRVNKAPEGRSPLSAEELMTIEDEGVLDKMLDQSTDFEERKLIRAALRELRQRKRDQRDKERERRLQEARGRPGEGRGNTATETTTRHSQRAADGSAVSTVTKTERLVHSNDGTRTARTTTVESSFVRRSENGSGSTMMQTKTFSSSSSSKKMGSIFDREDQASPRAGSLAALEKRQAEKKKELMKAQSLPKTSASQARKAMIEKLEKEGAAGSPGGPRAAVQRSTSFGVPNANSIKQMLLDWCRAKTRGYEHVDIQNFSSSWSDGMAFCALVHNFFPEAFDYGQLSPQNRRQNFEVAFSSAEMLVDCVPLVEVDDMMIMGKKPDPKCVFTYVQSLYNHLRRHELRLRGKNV
inactive: alvocidib -0.04 | Tubastatin A -0.019 | [1] 0.071 | defactinib -0.103 | [2] -0.013 | encorafenib -0.002 | [3] -0.085 | alisertib 0.055 | [4] -0.005 | gefitinib 0.005
